The panel holds about 79,000 compounds, 15% with a hit somewhere; the sample as a whole holds those more often. Values without a mark were called inactive. Calls of active or inactive are those of the source. Cut-off read from the data, not from the text of the source: active = growth inhibition above about 70%; inactive = the rest.
How the values were obtained:
[1] = NCI Yeast Anticancer Drug Screen. Data for the rad52 strain (AID 147);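 note: 0% = growth of vehicle-treated control cultures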; settings: S. cerevisiae rad52 mutant growth inhibition, hits give high values
Procedure, shortened: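 Vehicle-treated cultures served as the reference for growth inhibition of compound-exposed yeast bearing a DNA repair mutation.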

[2] = NCI Yeast Anticancer Drug Screen. Data for the wt1 strain (AID 149);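 note: 0% = growth of vehicle-treated wt1 cultures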; settings: S. cerevisiae wt1 strain (SPY 50644) growth inhibition, hits give high values
Procedure, shortened: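 Growth inhibition read against vehicle controls after compound exposure of the wt1 yeast strain.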

[3] = NCI Yeast Anticancer Drug Screen. Data for the rad50EPP+ strain (AID 151);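 note: 0% = growth of vehicle-treated control cultures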; settings: S. cerevisiae rad50 mutant strain, hits give high values
Procedure, shortened: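 In this screen, rad50EPP+ yeast were exposed to compounds. Growth inhibition was scored against vehicle-treated controls.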

[4] = NCI Yeast Anticancer Drug Screen. Data for the mgt1 strain (AID 153); settings: S. cerevisiae mgt1 mutant growth inhibition, hits give high values
Procedure, shortened: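 mgt1 strain exposed; growth vs vehicle control recorded as inhibition.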

[5] = NCI Yeast Anticancer Drug Screen. Data for the rad50 strain (AID 155);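 note: 0% = growth of vehicle-only cultures of the same strain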; settings: S. cerevisiae rad50 strain growth inhibition, hits give high values
Procedure, shortened: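 Readout: growth inhibition relative to vehicle-treated cultures. Compound exposure was carried out in a genetically defined yeast strain deficient in DNA damage repair.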

[6] = NCI Yeast Anticancer Drug Screen. Data for the mec2-1 strain (AID 157); settings: S. cerevisiae mec2-1 strain, hits give high values
Procedure, shortened: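 Vehicle-treated cultures served as reference for growth inhibition of compound-exposed mec2-1 yeast.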

[7] = NCI Yeast Anticancer Drug Screen. Data for the rad14 strain (AID 159);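 note: 0% = growth of vehicle-treated control cultures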; settings: S. cerevisiae rad14 strain growth inhibition, hits give high values
Procedure, shortened: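 Growth inhibition vs vehicle controls; genetically altered yeast strain (DNA damage repair defect) treated with test compounds.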

[8] = NCI Yeast Anticancer Drug Screen. Data for the sgs1 mgt1 strain (AID 161);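 note: 0% = growth of cultures given vehicle only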; settings: S. cerevisiae sgs1 mgt1 strain, hits give high values
Procedure, shortened: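 Genetically altered yeast, compound exposure, growth inhibition relative to vehicle.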

[9] = NCI Yeast Anticancer Drug Screen. Data for the CLN2oe strain (AID 163);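 note: 0% = growth of vehicle-only control cultures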; settings: S. cerevisiae CLN2oe strain, hits give high values
Procedure, shortened: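 Inhibition relative to vehicle-treated yeast is reported. Cells: strain with genetic alteration in cell-cycle control, grown with compound.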

[10] = NCI Yeast Anticancer Drug Screen. Data for the cln2 rad14 strain (AID 165);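 note: 0% = growth equal to vehicle treated cultures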; settings: S. cerevisiae cln2 rad14 strain, hits give high values
Procedure, shortened: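 Each compound was tested on cln2 rad14 yeast. Inhibition of growth was calculated against vehicle-exposed controls.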

[11] = NCI Yeast Anticancer Drug Screen. Data for the bub3 strain (AID 167); settings: S. cerevisiae bub3 mutant strain, hits give high values
Procedure, shortened: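 Readout: yeast growth inhibition, expressed relative to vehicle-only wells. The test organism is a mutant strain from a panel with lesions in DNA repair or checkpoint genes.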

[12] = NCI Yeast Anticancer Drug Screen. Data for the wt2 strain (AID 169);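 note: 0% = growth of vehicle-treated yeast cultures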; settings: S. cerevisiae wt2 strain growth inhibition, hits give high values
Procedure, shortened: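 Inhibition of yeast growth was determined after compound treatment, normalised to controls receiving only vehicle.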

[13] = NCI Yeast Anticancer Drug Screen. Data for the mlh1 rad18 strain (AID 175); settings: S. cerevisiae mlh1 rad18 strain growth inhibition, hits give high values
Procedure, shortened: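 Vehicle-treated cultures served as the reference for growth inhibition in a yeast strain carrying DNA damage repair alterations exposed to each compound.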

[14] = at 5.0 µM (retest, dose inferred, filed as 0.5)
[15] = at 50.0 µM (retest, dose inferred, filed as 5.0)

## CC(=O)c1cc2c(Cl)cc(Cl)cc2oc1=O
[1]; at 1.2 µM
  growth inhibition: 20%
[1]; at 3.7 µM
  growth inhibition: 19%
[1]; at 11.0 µM
  growth inhibition: 4%
[1]; at 33.0 µM
  growth inhibition: 9%
[1]; at 100.0 µM
  growth inhibition: 20%
[2]; at 1.2 µM
  growth inhibition: -38%
[2]; at 3.7 µM
  growth inhibition: -33%
[2]; at 11.0 µM
  growth inhibition: -38%
[2]; at 33.0 µM
  growth inhibition: -33%
[2]; at 100.0 µM
  growth inhibition: -22%
[3]; at 1.2 µM
  growth inhibition: -15%
[3]; at 3.7 µM
  growth inhibition: -16%
[3]; at 11.0 µM
  growth inhibition: -2%
[3]; at 33.0 µM
  growth inhibition: -10%
[3]; at 100.0 µM
  growth inhibition: 15%
[4]; at 1.2 µM
  growth inhibition: 9%
[4]; at 3.7 µM
  growth inhibition: 5%
[4]; at 11.0 µM
  growth inhibition: -13%
[4]; at 33.0 µM
  growth inhibition: -4%
[4]; at 100.0 µM
  growth inhibition: 6%
[5]; at 1.2 µM
  growth inhibition: -24%
[5]; at 3.7 µM
  growth inhibition: -17%
[5]; [14]
  growth inhibition: 30%
[5]; at 11.0 µM
  growth inhibition: -13%
[5]; at 33.0 µM
  growth inhibition: -20%
[5]; [15]
  growth inhibition: 83% (active)
[5]; at 50.0 µM
  growth inhibition: -5.9%
[5]; at 100.0 µM
  growth inhibition: -5%
[6]; at 1.2 µM
  growth inhibition: 8%
[6]; at 3.7 µM
  growth inhibition: 0%
[6]; [14]
  growth inhibition: 77% (active)
[6]; at 11.0 µM
  growth inhibition: -14%
[6]; at 33.0 µM
  growth inhibition: 3%
[6]; [15]
  growth inhibition: 94% (active)
[6]; at 50.0 µM
  growth inhibition: 53.8%
[6]; at 100.0 µM
  growth inhibition: -8%
[7]; at 1.2 µM
  growth inhibition: -19%
[7]; at 3.7 µM
  growth inhibition: -21%
[7]; at 11.0 µM
  growth inhibition: -13%
[7]; at 33.0 µM
  growth inhibition: -6%
[7]; at 100.0 µM
  growth inhibition: 14%
[8]; [14]
  growth inhibition: -8%
[8]; [15]
  growth inhibition: 20%
[9]; at 1.2 µM
  growth inhibition: -26%
[9]; at 3.7 µM
  growth inhibition: -22%
[9]; at 11.0 µM
  growth inhibition: -7%
[9]; at 33.0 µM
  growth inhibition: -10%
[9]; at 100.0 µM
  growth inhibition: -5%
[10]; [14]
  growth inhibition: 64%
[10]; [15]
  growth inhibition: 71% (active)
[11]; at 1.2 µM
  growth inhibition: -21%
[11]; at 3.7 µM
  growth inhibition: -17%
[11]; [14]
  growth inhibition: 24%
[11]; at 11.0 µM
  growth inhibition: -4%
[11]; at 33.0 µM
  growth inhibition: -25%
[11]; [15]
  growth inhibition: 46%
[11]; at 100.0 µM
  growth inhibition: 13%
[12]; at 1.2 µM
  growth inhibition: -22%
[12]; at 3.7 µM
  growth inhibition: -27%
[12]; at 11.0 µM
  growth inhibition: -34%
[12]; at 33.0 µM
  growth inhibition: -40%
[12]; at 100.0 µM
  growth inhibition: -18%
[13]; [14]
  growth inhibition: 35%
[13]; [15]
  growth inhibition: 96% (active)
[13]; at 50.0 µM
  growth inhibition: 1.3%

## N#C/C(=C1C=C(Br)/C(=N\O)C=C\1Cl)c1cccc2ccccc12
[1]; at 1.2 µM
  growth inhibition: 15%
[1]; at 3.7 µM
  growth inhibition: 16%
[1]; at 11.0 µM
  growth inhibition: 94% (active)
[1]; at 33.0 µM
  growth inhibition: 93% (active)
[1]; at 100.0 µM
  growth inhibition: 95% (active)
[2]; at 1.2 µM
  growth inhibition: -1%
[2]; at 3.7 µM
  growth inhibition: 4%
[2]; at 11.0 µM
  growth inhibition: 84% (active)
[2]; at 33.0 µM
  growth inhibition: 86% (active)
[2]; at 100.0 µM
  growth inhibition: 96% (active)
[3]; at 1.2 µM
  growth inhibition: 18%
[3]; at 3.7 µM
  growth inhibition: 36%
[3]; at 11.0 µM
  growth inhibition: 63%
[3]; at 33.0 µM
  growth inhibition: 55%
[3]; at 100.0 µM
  growth inhibition: 88% (active)
[4]; at 1.2 µM
  growth inhibition: 11%
[4]; at 3.7 µM
  growth inhibition: 4%
[4]; at 11.0 µM
  growth inhibition: 79% (active)
[4]; at 33.0 µM
  growth inhibition: 85% (active)
[4]; at 100.0 µM
  growth inhibition: 97% (active)
[5]; at 1.2 µM
  growth inhibition: 28%
[5]; at 3.7 µM
  growth inhibition: 44%
[5]; [14]
  growth inhibition: 99% (active)
[5]; at 11.0 µM
  growth inhibition: 91% (active)
[5]; at 33.0 µM
  growth inhibition: 87% (active)
[5]; [15]
  growth inhibition: 98% (active)
[5]; at 50.0 µM
  growth inhibition: 89.2% (active)
[5]; at 100.0 µM
  growth inhibition: 94% (active)
[6]; at 1.2 µM
  growth inhibition: 2%
[6]; at 3.7 µM
  growth inhibition: 18%
[6]; [14]
  growth inhibition: 100% (active)
[6]; at 11.0 µM
  growth inhibition: 89% (active)
[6]; at 33.0 µM
  growth inhibition: 91% (active)
[6]; [15]
  growth inhibition: 98% (active)
[6]; at 50.0 µM
  growth inhibition: 90.7% (active)
[6]; at 100.0 µM
  growth inhibition: 94% (active)
[7]; at 1.2 µM
  growth inhibition: -14%
[7]; at 3.7 µM
  growth inhibition: -10%
[7]; at 11.0 µM
  growth inhibition: 55%
[7]; at 33.0 µM
  growth inhibition: 70% (active)
[7]; at 100.0 µM
  growth inhibition: 96% (active)
[8]; [14]
  growth inhibition: 5%
[8]; [15]
  growth inhibition: 96% (active)
[9]; at 1.2 µM
  growth inhibition: -15%
[9]; at 3.7 µM
  growth inhibition: 27%
[9]; at 11.0 µM
  growth inhibition: 63%
[9]; at 33.0 µM
  growth inhibition: 86% (active)
[9]; at 100.0 µM
  growth inhibition: 93% (active)
[10]; [14]
  growth inhibition: 25%
[10]; [15]
  growth inhibition: 95% (active)
[11]; at 1.2 µM
  growth inhibition: 33%
[11]; at 3.7 µM
  growth inhibition: 49%
[11]; [14]
  growth inhibition: 59%
[11]; at 11.0 µM
  growth inhibition: 94% (active)
[11]; at 33.0 µM
  growth inhibition: 93% (active)
[11]; [15]
  growth inhibition: 93% (active)
[11]; at 100.0 µM
  growth inhibition: 95% (active)
[12]; at 1.2 µM
  growth inhibition: 0%
[12]; at 3.7 µM
  growth inhibition: 7%
[12]; at 11.0 µM
  growth inhibition: 87% (active)
